Compounds without any hit were thinned out: in the full panel of roughly 83,000, 20% have a hit.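 Interpretation: 100, growth as untreated; towards 0, rising growth inhibition; 0, no net growth; 0 to -100, cell death. Compounds scoring below 10 were considered active.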 Unmarked numbers belong to inactive results. Active and inactive are the calls of the source.

Our source for the growth values is PubChem BioAssay (NCI).

Holding throughout (assay): NCI-60 one-dose screen, 48 h (100 = growth as untreated, 0 = no growth, -100 = all killed)
Holding throughout (conditions): 10 µM unless noted

The test system of assay [1] is HCT-15 colon.
In assay [2] the test system is SNB-75 CNS.
The test system of assay [3] is SNB-19 CNS.
Assay [4] concerns U251 CNS.
Assay [5] has as its system PC-3 prostate.
Assay [6] has as its system SK-MEL-5 melanoma.
Assay [7] deals with LOX IMVI melanoma.
Assay [8] deals with SK-MEL-28 melanoma.
Assay [9] relates to SK-MEL-2 melanoma.
Assay [10] has as its system EKVX NSCLC.
The test system of assay [11] is SN12C renal.
Assay [12] concerns UO-31 renal.
Assay [13] relates to TK-10 renal.
Assay [14] concerns ACHN renal.
In assay [15] the test system is CAKI-1 renal.
Assay [16] relates to A498 renal.
In assay [17] the test system is CCRF-CEM leukemia.
Assay [18] concerns MOLT-4 leukemia.
Assay [19] has as its system UACC-62 melanoma.

In the case of `O=C(/C=C/c1ccco1)Nc1ncc(Cc2cc(Cl)ccc2Cl)s1`, the growth in [1] was 13.5%; in assay [2], 16.6%; in assay [3], 44.8%; in [4], 18.9%; in assay [5] it was 25.3%; in assay [6], 15.2%. Also, the growth in assay [7] is 25.9%; in [8], 57%; in [9], 36.3%; in assay [10] it was 34.2%; in [11], 29.6%; in assay [12], 36.6%. Besides, the growth in assay [13] was 51.5%; in assay [14], 35.7%; in [15], 36.5%; in assay [16] it was 10.3%; in assay [17], 17.3%; in [18], 14%.

For `CN(C)C1CN(C(=O)c2cc(-c3ccc4ncnc(N5CCc6cc(F)c(Cl)cc65)c4c3)cnc2N)C1`, the growth in [1] is 7.17% (active); in assay [2], -27% (active); in [3] it was 23.5%; in assay [4], 25%; in assay [5], 7.13% (active); in assay [6] it was -20.8% (active). Besides, the growth in assay [19] is -19.7% (active); in assay [7], 7.5% (active); in [8], 8.13% (active); in assay [9], -11.5% (active); in assay [10], 10.1%; in assay [11] it was 11.1%. The growth is 7.34% (active) in assay [12]; 5.66% (active) in assay [13]; 10.8% in [14]; 0.593% (active) in assay [15]; -78.2% (active) in [16]; 15.7% in assay [17]. Further, the growth in [18] is 4.86% (active).

As for `Cc1cc(O)c(=O)cc2c1C[C@H]1CC(C)(C)/C=C/C[C@]3(C)Oc4cc(=O)c(O)cc(C)c4C[C@H]3C[C@H](O)[C@@]1(C)O2`, the growth in [1] is 17.3%; in assay [2], 23.5%; in [3] it was 4.62% (active); in assay [4] it was 2.67% (active); in assay [5], 10.2%; in [6], -9.26% (active). Besides, the growth in [19] is -56.5% (active); in assay [7], 6.33% (active); in assay [8], 5.5% (active); in assay [9], -0.26% (active); in [10], 1.96% (active); in [11], 0.888% (active). The growth was -3.55% (active) in [12]; 12.8% in assay [13]; 6.64% (active) in assay [14]; 0.0892% (active) in [15]; 12.3% in [16]; 9.98% (active) in [17]. Besides, in assay [18], the growth is 7.8% (active).

On to `COc1cc(N2C(=O)[C@H](Cl)C2c2ccc(SC)cc2)cc(OC)c1OC` (some centres undefined), for which the growth in assay [1] was 4.62% (active); in assay [2] it was 73.9%; in [3], 30.5%; in [4] it was 7.72% (active); in [5] it was 22.1%; in assay [6], -34.3% (active). Moreover, the growth in [7] is 20.3%; in assay [8], 65.7%; in assay [9], 44.6%; in [10] it was 28.6%; in assay [11] it was 31.8%; in assay [12] it was 40.6%. In addition, the growth in assay [13] was 49.1%; in assay [14] it was 30.3%; in assay [15], 24.3%; in [16], -7.35% (active); in assay [17], 11.4%; in [18], 7.86% (active).

For `CCN1C(=O)N(CC)C2C1NN=c1s/c(=C\c3ccc(OC)cc3)c(=O)n12` (centres undefined), the growth in [1] was 10.3%; in assay [2], 23%; in assay [3], 26.9%; in assay [4] it was 7.45% (active); in [5], 26.5%; in assay [6], -10.8% (active). In addition, the growth in assay [19] is 23.9%; in assay [7] it was 17.1%; in [8], 56.4%; in assay [9], 34.5%; in assay [10] it was 51.9%; in [11], 24.9%. Also, the growth in assay [12] is 39.3%; in assay [13], 66.2%; in [14], 28.5%; in assay [15] it was 25.5%; in assay [16], 11.8%; in assay [17], 9.06% (active). In [18], the growth was 14%.

For `COc1cc2c3c(c4c5ccccc5[nH]c4c2c(OC)c1OC)C(=O)N(CCN1CCCCC1)C3=O`, the growth in assay [1] was -87.2% (active); in assay [2] it was 63.5%; in assay [3] it was 30.1%; in [4] it was -60.3% (active); in assay [5] it was 31.3%; in assay [6] it was 31.7%. In addition, the growth was 48.4% in [19]; -92% (active) in [7]; 52.2% in [8]; 49.4% in [9]; 35.1% in [10]; 12.6% in assay [11]. The growth is 16.1% in assay [12]; -76.6% (active) in [13]; -40.4% (active) in assay [14]; -49% (active) in assay [15]; 42.4% in assay [16]; 3.38% (active) in [17]. For the same molecule, the growth in [18] is 12.9%.

`Cc1c2cnccc2c(C)c2c1c1cc(CO)ccc1n2C`: the growth is -10.9% (active) in [1]; -45.1% (active) in assay [2]; -22.2% (active) in assay [3]; -38.1% (active) in [4]; -9.48% (active) in assay [5]; -96.8% (active) in [6]. Besides, the growth in assay [19] was -74.7% (active); in assay [7] it was -63.5% (active); in assay [8] it was -69.5% (active); in [9], -75.5% (active); in assay [10], -15.2% (active); in [11], -33.8% (active). In addition, the growth in assay [12] was -32.6% (active); in [13] it was -27.7% (active); in assay [14], -36.4% (active); in assay [15], -28.3% (active); in [16] it was -67.1% (active); in assay [17] it was -7.79% (active). Also, the growth in assay [18] was -10.8% (active).

As for `COC1C(O)CC(OC2CC(OC3CC(O[C@@H]4C(=O)c5c(cc6cc(OC7CC(OC8CC(O)C(O)C(C)O8)C(O)C(C)O7)c(C)c(O)c6c5O)CC4[C@H](OC)[C@@H](O)C(C)=O)OC(C)C3O)OC(C)C2O)OC1C` (some centres undefined), the growth in assay [1] is 28%; in assay [3] it was 16.4%; in assay [4], 7.11% (active); in assay [5], 16.9%; in [6] it was -65.2% (active); in assay [19], -20.9% (active). Moreover, the growth is -25.2% (active) in [7]; -13.9% (active) in [8]; -37.7% (active) in [9]; 19.8% in assay [10]; 17% in assay [11]; 0.176% (active) in assay [12]. Besides, the growth is -1.06% (active) in assay [13]; 0.949% (active) in [14]; 29.3% in assay [15]; -78.8% (active) in assay [16]; 16.6% in assay [17]; -2.23% (active) in [18].
